PubChem BioAssay (NCATS)
Inconclusive results are not listed. Activity calls are given as the source filed them. Calls come from the whole dose curve; as a rule, active = well fitted inhibition curve with a large enough effect; inconclusive = small, poorly fitted or top-dose-only effect; inactive = flat fitted curve, though single readings scatter. Numbered stars: 1 amine (or outer) side, 2 acyl side, 3 side chain; on linkers, the order of the positions; unused ones are H or OH. Bridge positions count the residues as written; N and C are the ends. Square brackets hold non-standard residues; d marks the D form. Peptide text beside a SMILES is read from it. * marks the point of attachment. ξ: configuration not given here. ΔAla(Z-3-ureido) = NC(=O)N/C=C(\N)C(=O)O; ξDab(CH2SO3H) = NC(CCNCS(=O)(=O)O)C(=O)O; X2 = NC1=NC(O)CC(C(N[*:1])C(=O)[*:2])N1; X1 = NC1=NCCC(C(N[*:1])C(=O)[*:2])N1; Heptanoyl(6-Me) = CC(C)CCCCC(=O)*; ξβ3hOrn = NCCCC(N)CC(=O)*; Dab = NCC[CH](N)C(=O)O; Dap = NC[CH](N)C(=O)O

Experiments:
Test in all cases: qHTS profiling for inhibitors of Plasmodium falciparum proliferation (AID 504749); note: nearly all actives have a fitted effect of over 60% in size
Settings in all cases: P. falciparum in erythrocytes, SYBR Green DNA, 72 h; series mostly up to 28.7 µM
3D7 = system: 3D7
Outline: (§1)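 P. falciparum-infected erythrocytes (0.3% parasitemia, 2.5% hematocrit) incubated with compound 72 h at 37 C, 5% CO2. Parasite DNA detected by SYBR Green after lysis, overnight at room temperature; normalised to 0.29 uM artemisinin and DMSO.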

AS120 = system: AS120
Outline: as §1

ATS95 = system: ATS95
Outline: as §1

CP191 = system: CP191
Outline: as §1

CP211 = system: CP211
Outline: as §1

CP215 = system: CP215
Outline: as §1

CP250 = system: CP250
Outline: as §1

CP256 = system: CP256
Outline: as §1

CP262 = system: CP262
Outline: as §1

CP297 = system: CP297
Outline: as §1

CP335 = system: CP335
Outline: as §1

Dd2 = system: Dd2
Outline: as §1

ECU = system: ECU
Outline: as §1

GB4 = system: GB4
Outline: as §1

N140 = system: N140
Outline: as §1

P93_24 = system: P93_24
Outline: as §1

PAD = system: PAD
Outline: as §1

TAB113 = system: TAB113
Outline: as §1

TAB165 = system: TAB165
Outline: as §1

CP247 = system: CP247
Outline: as §1

Measured: Potency
Potency is the fitted concentration of half-maximal effect.

CCC(C)C1NC(=O)C(Cc2ccc(O)cc2)NC(=O)C(N)CSSCC(C(=O)N2CCCC2C(=O)NC(CC(C)C)C(=O)NCC(N)=O)NC(=O)C(CC(N)=O)NC(=O)C(CCC(N)=O)NC1=O (stereo not given)
not listed: CP247
inactive: all other assays above

NCCCC(N)CC(=O)NCC1NC(=O)C(CO)NC(=O)C(N)CNC(=O)C(C2CCN=C(N)N2)NC(=O)/C(=C/NC(N)=O)NC1=O (stereo not drawn) (H-[Dap]S[Dap](ξβ3hOrn)[ΔAla(Z-3-ureido)][X1]; lactam 1-C; configuration not given here)
inactive: all assays above

CC(C)C[C@H](NC(=O)[C@@H](Cc1c[nH]c2ccccc12)NC(=O)[C@@H](Cc1ccc(O)cc1)NC(=O)[C@@H](CO)NC(=O)[C@@H](Cc1c[nH]c2ccccc12)NC(=O)C(Cc1cnc[nH]1)NC(=O)C1CCC(=O)N1)C(=O)N[C@@H](CCCN=C(N)N)C(=O)N1CCC[C@@H]1C(=O)NCC(N)=O (stereo not given in full)
inactive: all assays above

CC(C)C(NC(=O)C(CC(=O)O)NC(=O)C(CCCCN)NC(=O)C(N)CCCN=C(N)N)C(=O)NC(Cc1ccc(O)cc1)C(=O)O (stereo not given) (H-RKDVY-OH; configuration not given here)
inactive: all assays above

CCC(C)C1NC(=O)C(CCNCS(=O)(=O)O)NC(=O)C(NC(=O)C(CCNCS(=O)(=O)O)NC(=O)C(NC(=O)C(CCNCS(=O)(=O)O)NC(=O)CCCCC(C)C)C(C)O)CCNC(=O)C(C(C)O)NC(=O)C(CCNCS(=O)(=O)O)NC(=O)C(CCNCS(=O)(=O)O)NC(=O)C(C(C)CC)NC1=O (stereo not given) ({Heptanoyl(6-Me)}-[ξDab(CH2SO3H)]T[ξDab(CH2SO3H)][Dab][ξDab(CH2SO3H)]II[ξDab(CH2SO3H)][ξDab(CH2SO3H)]T; lactam 4-C; configuration not given here)
not listed: CP215 | CP250 | CP256
inactive: all other assays above

CCC1NC(=O)C(NC(=O)c2ncccc2O)C(C)OC(=O)C(c2ccccc2)NC(=O)C2CC(=O)CCN2C(=O)C(Cc2ccccc2)N(C)C(=O)C2CCCN2C1=O (stereo not given)
not listed: AS120 | Dd2 | ECU | GB4 | N140 | P93_24 | PAD | TAB165
inactive: all other assays above

COc1ccc(-c2nc3ccc(C4=C(C)CC(=O)NN4)cc3[nH]2)cc1
inactive: CP191 | CP250 | CP262 | CP335

NCCCC(N)CC(=O)NC1CNC(=O)C(C2CC(O)N=C(N)N2)NC(=O)/C(=C/NC(N)=O)NC(=O)C(CO)NC(=O)C(CO)NC1=O (stereo not drawn) (ξβ3hOrn-[Dap]SS[ΔAla(Z-3-ureido)][X2]; lactam 1-C; configuration not given here)
not listed: ATS95 | CP215
inactive: all other assays above

O=C(OCC1OC(OC(=O)c2cc(O)c(O)c(OC(=O)c3cc(O)c(O)c(O)c3)c2)[C@@H](OC(=O)c2cc(O)c(O)c(OC(=O)c3cc(O)c(O)c(O)c3)c2)C(OC(=O)c2cc(O)c(O)c(OC(=O)c3cc(O)c(O)c(O)c3)c2)C1OC(=O)c1cc(O)c(O)c(OC(=O)c2cc(O)c(O)c(O)c2)c1)c1cc(O)c(O)c(OC(=O)c2cc(O)c(O)c(O)c2)c1 (stereo not given in full)
active: 3D7 2000 nM | AS120 2510 nM | ATS95 2820 nM | CP191 2820 nM | CP211 4780 nM | CP215 3790 nM | CP247 2820 nM | CP250 2240 nM | CP256 3550 nM | CP262 4260 nM | CP297 3790 nM | CP335 1690 nM | Dd2 2240 nM | ECU 2240 nM | GB4 3380 nM | N140 2240 nM | P93_24 2510 nM | PAD 3550 nM | TAB113 2240 nM | TAB165 2000 nM
